# Only some compounds are listed: those with a hit (about 2.3% of all), similar ones and a draw of the others.
# p53ts 32C tox – kills p53ts cells at the permissive temperature; H1299-p53A138V at 32C, ATP luminescence viability, 24 h; Potency, µM (highest dose often 46.1 µM), for the others: at the highest dose activity change, negative = cytotoxicity, actives largely listed as cytotoxic; 0.93% of 130,000 active; AID 924;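 further: 0% = DMSO and -100% = full killing by reference compound; nearly all actives have a fitted effect of over 55% in size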
#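 H1299-p53 A138V cells (temperature-sensitive p53) exposed 24 h to up to 46 uM compound at 32C, where p53 is wild-type in conformation. Viability read as ATP luminescence and normalised to DMSO and 100 uM tamoxifen. AC50 fitted with the Hill equation.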
# ERK AVP block – inhibitors of vasopressin-stimulated ERK signaling pathway. HEK293-V1b, vasopressin-stimulated pERK AlphaScreen. AID 995. 0.99% of 72,000 active. Potency, µM (doses to about 57.5 µM), for the others: at the top dose activity, negative = inhibition, most hits filed as inhibitors; further: on the % scale 0 is the no-effect control and ±100 the full control effect; nearly all actives have a fitted effect of over 55% in size
#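 Overnight-seeded V1b-HEK293 cells in 1% FBS got compound, then vasopressin (25 nM final, 5 min, 37C), then lysis buffer. AlphaScreen detection of phospho-ERK; activity normalized to basal and full-stimulation controls.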
# IkB signaling – inhibitors of IkB signaling in ABC-DLBCL cells; ABC-DLBCL IkBa-CBG/CBR dual luciferase ratio, 4 h; response scale: scaled: untreated 0%, proteasome inhibitor 100%; Potency, µM (highest dose often 57.1 µM), for inactives: at the top dose IkBa stabilization activation; 0.04% of 110,000 active; AID 445; active means well fitted curve in the direction sought with a large enough effect in the signal ratio, not every such curve was filed as active; inconclusive means small, poorly fitted or top-dose-only effect, or a change in a side signal; the % refers to the signal ratio;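 further: the direction sought is a rising ratio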
#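 Curves were fitted separately to fusion (green), unfused (red) and ratio luminescence, then classed by r2, magnitude and activity. Cells: OCI-Ly3, 4 h compound plus doxycycline at 37C; 10 uM MG-132 defined full response.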
# Peg3 imprint – inducers of genomic imprint erasure in mouse ES cells. mouse ES Peg3-LacZ reporter, beta-gal luminescence, 40 h. Potency, µM (doses to about 60.7 µM), inactives show top-dose activity change, positive = activation, most hits filed as activators. 0.02% of 110,000 active. AID 1948
#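 Each well holds 300 Peg3LacZ-Neo (maternal) female ES cells incubated 40 h at 37C, 5% CO2. LacZ is measured by BetaGlo luminescence, with AC50 and maximum efficacy derived from dose-response curves.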
# p53ts 39C tox – kills p53ts cells at the nonpermissive temperature; H1299-p53A138V viability at 39C, ATP luminescence, 24 h; 1.5% of 130,000 active; Potency, µM (series often up to 46.1 µM), for the others: at the highest dose activity change, negative = cell killing, actives largely listed as cytotoxic; further: on the % scale 0 is the no-effect control and ±100 the full control effect; nearly all actives have a fitted effect of over 55% in size
# Active calls of the source: *; ? = inconclusive; . = not tested or not shown; [ ] = dose if it differs, or a comment. Unless noted, the call rests on the fitted dose curve; in most records, active means well fitted curve in the direction sought with a large enough effect; inconclusive means small, poorly fitted or top-dose-only effect, or another doubt; inactive means no such curve, though single readings can be large; an effect the other way counts as inactive or inconclusive. Potency means the concentration at half of the fitted maximal effect.
SMILES,p53ts 32C tox,ERK AVP block,IkB signaling,Peg3 imprint,p53ts 39C tox
CN1CCc2cc(NC(=O)Nc3cccnc3)ccc21,?,2.8%,8.8%,-35.9%,?
CC(C)NC(=O)c1ccc2c(c1)nc1n2CCCCC1,-25.0%,.,-0.3%,-5.2%[10.9 µM],-17.9%
C[C@H](Oc1ccc(Oc2cnc3ccc(Cl)cc3n2)cc1)C(=O)O,8.4%[9.22 µM],3.0%[11.5 µM],-3.1%[11.4 µM],-8.5%[10.9 µM],?
CN(C)c1ccc(N/C=C/C(=O)c2ccccc2)cc1,5.01µM*,?,?,-34.6%,12.6µM*
Cn1nc(-c2ccc(OCC(=O)Nc3cccnc3)cc2)c2ccccc2c1=O,5.3%,31.6µM*,?,-17.8%,-3.7%
Cc1ccc(O)c(N=CC2=C(O)c3ccccc3C2=O)c1,?,?,?,-34.5%,?
N=c1cc(C2(O)CCCCC2)n2c(nc3ccccc32)s1,1µM*,?,0.3%,-51.2%,1.26µM*
COc1ccc(OC)c2sc(N3CCN(C(=O)C(C)(C)C)CC3)nc12,15.8µM*,.,-2.5%,-7.6%[10.9 µM],7.94µM*
O=C(Nc1nnc(/N=C/c2ccco2)s1)c1ccc(F)cc1,10µM*,-11.0%,1.4%,-39.8%,12.6µM*
Cc1c(C(=O)N2CCN(c3ccccn3)CC2)oc2ccccc12,-8.6%,-24.7%,?,-22.5%,-8.3%
O=C(c1cc(-c2ccc3c(c2)OCO3)on1)N1CCOCC1,7.94µM*,4.1%,?,-85.5%,7.94µM*
Cc1ccc2nc(NC(=O)CN(C)S(=O)(=O)c3ccc(Br)s3)sc2c1,18.1%,3.98µM*,?,-32.2%,37.0%
O=C(Nc1cccc(F)c1)N1CC=C(n2c(=O)[nH]c3ccccc32)CC1,-9.4%,20µM*,?,-20.5%,?
COc1ccc2nc(NC(=O)C3CCCN(S(=O)(=O)c4cccs4)C3)sc2c1 (stereo not drawn),11.0%,?,?,-23.5%,-5.8%
CC[C@@H](C)[C@H]1O[C@]2(CC[C@@H]1C)C[C@@H]1C[C@@H](C/C=C(\C)[C@@H](O[C@H]3C[C@H](OC)[C@@H](O[C@H]4C[C@H](OC)[C@@H](O)[C@H](C)O4)[C@H](C)O3)[C@@H](C)/C=C/C=C3\CO[C@@H]4[C@H](O)C(C)=C[C@@H](C(=O)O1)[C@]34O)O2,.,.,.,-33.1%,.
CCCCCNC(=O)c1ccc2c(c1)nc(C)n2-c1cccc(C)c1,13.4%,.,-0.9%,-8.8%[10.9 µM],20µM*
Cc1cccc(OC(=O)c2cc(-c3ccc4c(c3)OCCO4)on2)c1,20µM*,.,?,-16.6%[10.9 µM],20µM*
Clc1cccc(-n2ncc3c(NC4CCCCC4)ncnc32)c1,?,.,?,-12.5%[10.9 µM],12.6µM*
OC[C@@H]1O[C@@H](n2cnc3c(Nc4ccccc4)ncnc32)[C@@H](O)[C@H]1O,-22.4%,?,?,.,-22.4%
Cc1cc(C)c2cc(CN(CCO)C(=O)Nc3ccc(Cl)cc3)c(=O)[nH]c2c1,-4.5%,31.6µM*,1.2%,-7.3%,-2.7%
Cc1nn(-c2ccccc2Cl)c(Cl)c1/C=N/Nc1cccc(C(=O)O)c1,11.2µM*,.,.,.,11.2µM*
O=c1[nH]c(SCc2c(Cl)c(Cl)c(Cl)c(Cl)c2Cl)nc(=S)[nH]1,-15.4%[9.22 µM],4.9%[11.5 µM],0.4%[11.4 µM],-8.4%[10.9 µM],-1.0%[9.22 µM]
COc1ccccc1Cn1cc(C(=O)c2ccc(Cl)cc2)c(=O)c2ccccc21,?,.,?,-14.0%[10.9 µM],12.6µM*
c1c2c(cc3sc(N4CCCCC4)nc13)OCO2,6.31µM*,-26.7%,?,2.4%,10µM*
CCSc1sccc1C1C(C#N)=C(N)N(c2cccnc2)C2=C1C(=O)CCC2 (stereo not drawn),16.0%,31.6µM*,11.2%,-7.8%,19.2%
SMILES,p53ts 32C tox,ERK AVP block,IkB signaling,Peg3 imprint,p53ts 39C tox
Cc1noc(C)c1CSc1nc2[nH]ncc2c(=O)n1-c1ccccc1,1.7%,12.6µM*,4.2%,-20.1%,-0.3%
Cc1cccc2sc(NC(=O)CN3C(=O)c4ccccc4C3=O)nc12,.,.,.,.,10.6%
O=C(Nc1cccc(C(F)(F)F)c1)c1noc2c1CCc1ccccc1-2,-0.9%,.,?,-2.9%[10.9 µM],-15.9%
Cc1ccc(CSc2nc3ccncc3n2Cc2nc(-c3ccccc3C)oc2C)cc1,12.6µM*,.,2.5%,-9.0%[10.9 µM],7.94µM*
O=c1oc(-c2cccs2)nc2sc3c(c12)CCCCC3,12.6µM*,21.7%,?,4.8%,10µM*
COc1ccc2oc(-c3ccc(C)c(NC(=O)c4ccc(-c5ccccc5[N+](=O)[O-])o4)c3)nc2c1,-19.8%,.,?,-9.4%[10.9 µM],10µM*
Cn1ccc2cc3c(cc21)CCN3C(=O)Nc1cccnc1,10µM*,?,-0.2%,-30.9%,10µM*
CN(Cc1ccccc1)C(=O)c1cccc(NC(=O)c2nsc3ccccc23)c1,?,.,2.1%,-19.5%[10.9 µM],10µM*
COc1ccc(C(=O)Oc2cc(OC)cc(OC)c2C(C)=O)cc1,-7.3%[9.22 µM],-4.5%[11.5 µM],.,.,6.1%[9.22 µM]
CC(C)(CCc1nc2ccccc2[nH]1)C(=O)O,-0.3%[9.22 µM],-1.4%[11.5 µM],-1.3%[11.4 µM],-3.2%[10.9 µM],1.5%[9.22 µM]
COc1ccc(CCN2CCC(CNC(=O)c3cnn(-c4ccccc4)c3C3CCN(C(=O)OC(C)(C)C)CC3)CC2)cc1,-8.9%,.,?,-10.0%[10.9 µM],12.6µM*
Cc1cc(Nc2ccccc2)nc(-c2ccccc2O)n1,-12.0%,31.6µM*,-0.4%,-20.5%,0.2%
COc1ccc(CNC(=O)CCc2c(C)nn(-c3ccc(N4CCCCC4)nn3)c2C)c(OC)c1,-11.1%,.,?,6.4%[10.9 µM],-26.7%
C[C@@H]1/C=C\CC(=O)OC[C@H](C)C(=O)N[C@@H](Cc2ccccc2)C(=O)OC1,-8.6%[9.22 µM],4.9%[11.5 µM],.,.,-0.5%[9.22 µM]
CCCN(CCC)CC(O)Cn1cc(/C=C/C(=O)c2ccc(Br)cc2)c2ccccc21 (stereo not drawn),-21.2%,.,?,-6.5%[10.9 µM],7.94µM*
Cc1c(C(=O)Nc2cccc(C(F)(F)F)c2)oc2ccc3c(c12)C(=O)CC(C)(C)O3,-29.5%,.,-1.5%,-14.4%[10.9 µM],15.8µM*
COc1cccc2oc(-c3ccc(O)cc3)cc(=O)c12,6.31µM*,-9.5%,2.3%[11.4 µM],-86.4%,7.94µM*
COc1cccc(NC(=S)N/N=C2/CCCCc3ccccc32)c1,?,.,.,.,22.4µM*
C[C@@]12C[C@H](O)[C@@H]3[C@H](CCC4=CC(=O)CC[C@]43C)[C@H]1CC[C@@H]2c1csc(N)n1,1.0%[9.22 µM],0.4%[11.5 µM],1.9%[11.4 µM],.,-0.9%[9.22 µM]
NNC(=O)[C@@H](O)[C@H](O)[C@H](O)CO,0.5%[9.22 µM],-4.0%[11.5 µM],0.8%[11.4 µM],-8.9%[10.9 µM],2.0%[9.22 µM]
Cc1cccc2c1-c1sc(C(=O)NCCCN3CCN(c4ccccc4F)CC3)cc1CO2,-3.7%,.,?,-18.9%[10.9 µM],15.8µM*
Cc1cc(Nc2ccc(N=Nc3ccc(O)c4ncccc34)cc2)nc(C)n1,-0.6%[9.22 µM],-16.3%[11.5 µM],9.7%[11.4 µM],-12.4%[10.9 µM],-5.5%[9.22 µM]
O=C(Nc1nc2ccccc2s1)C1CCCN1S(=O)(=O)c1ccc(Cl)cc1 (stereo not drawn),34.0%,20µM*,?,-21.2%,21.9%
Cc1ccc(-n2ncc3c(NC4CCCCCC4)ncnc32)cc1,?,.,?,-17.2%[10.9 µM],?
Cc1cc(OCCCn2c(CCNC(=O)C3CCCCC3)nc3ccccc32)ccc1Cl,?,.,?,-13.8%[10.9 µM],12.6µM*
C/C=C/c1ccc(OCCSc2nc(C)cc(=O)[nH]2)c(OC)c1,-15.3%,-16.1%,-2.3%,-12.4%,-25.4%
Cc1ccc(NC(=O)COc2ccc(-c3nn(C)c(=O)c4ccccc34)cc2)cc1,-0.1%,.,?,-11.6%[10.9 µM],-2.3%

# High-throughput results from PubChem.
